PubChem BioAssay AID504941 (Broad Institute, 2011)
Among all 1,200 compounds or so, about 170 (14%) were called active. The rule behind the calls is not given here. Not all results are given here. Entries with a potency or affinity are not part of this list.

Test: twin-arginine translocation blockade, bacterial reporter – cherry-pick, set 2, plate reader, dose response (AID 504941)
Conditions: E. coli Tat transport reporter; series mostly up to 38 µM; activity change, negative = inhibition: at the top concentration

Activity change, negative = inhibition, inactive:
Cc1ccc(NC(=O)c2ccc(Oc3ncccn3)cc2)cc1 0.345%
Cc1cc(=O)[nH]c(SCC(=O)NCc2ccc3c(c2)OCO3)n1 -7.75%
CC(C)C(=O)Nc1ccc(Nc2ccccc2)cc1 9.17%
CCCCOc1ccc(NC(=O)c2cc(F)c(F)cc2Cl)cc1 8.26%
O=C(Cn1nc(C(=O)O)c2ccccc2c1=O)NCc1ccco1 34%
O=C(NCCc1ccccc1)c1n[nH]c2ccccc12 12%
CCc1ccc(C(C(=O)NC2CCCC2)N(CCOC)C(=O)CCC(=O)Nc2cc(C)on2)cc1 (stereo not given) 0.853%
Cc1nc(SCc2ccc(C(=O)O)cc2)c2c(C)c(C)sc2n1 9.12%
CN(C)CCCNC(=O)C(=O)NCC1CCCO1 (stereo not given) 21.6%
CCO[C@@H]1OC(C(=O)O)=C[C@H](C)[C@H]1CCCO 15.7%
CC(=O)Oc1ccc(C(=O)Cc2ccccn2)c(O)c1 -34.4%
CC(C)[C@@H](C(=O)N1CCNCC1)n1cc(CCO)nn1 15.8%
CCOC(=O)c1cnn(-c2cc(C)c3ccccc3n2)c1N 0.267%
NS(=O)(=O)c1ccc(CCNc2nc(C(F)(F)F)nc3ccccc23)cc1 -18.2%
CCSC(=O)NC12CC3CC(CC(C3)C1)C2 12%
Cc1ccc(C)n1-c1ccc(-c2ccnc(N)n2)cc1 -3.79%
O=[N+]([O-])c1cccc(N(CC(O)CN2CCCCC2)S(=O)(=O)c2ccccc2)c1 (stereo not given) -2.2%
C#CC(C)(CC)NC(=O)c1cc2cccc(CC=C)c2oc1=O (stereo not given) -4.26%
COc1ccc(S(=O)(=O)N2CCC(C(N)=O)CC2)cc1 -6.67%
CCOC(=O)c1c(NC(=O)CSc2n[nH]c(CNc3ccccc3)n2)sc(C)c1C -2.05%
C=CCN1C=C2C(=O)C(C)(OC(=O)c3ccc(OC)cc3)C(=O)C(c3ccco3)=C2C=C1CCCC (stereo not given) -17.3%
O=C(O)c1cccc(NC(=O)c2ccccc2)c1 7.3%
CC(C)N(c1ccccc1)c1ccc(NC(=O)COC(=O)CCN2C(=O)c3cccc([N+](=O)[O-])c3C2=O)cc1 -0.764%
O=C(CSc1cn(CCNC(=O)c2c(F)cccc2F)c2ccccc12)NCC1CCCO1 (stereo not given) -4.72%
O=C(CSc1ncnc2c1nnn2Cc1ccccc1F)NCC1CCCO1 (stereo not given) -22.2%
Cc1ccccc1OCC(=O)Nc1ccc(S(=O)(=O)Nc2onc(C)c2C)cc1 14.2%
O=C(/C=C/Nc1ccccc1Br)c1ccccn1 -9.87%
CC1(C)CC(NC(=O)c2ccc(-c3ccc([N+](=O)[O-])cc3)o2)CC(C)(C)N1 -19.5%
Cc1ccc(NC(=S)NC(=O)c2ccc(F)cc2)cc1S(=O)(=O)Nc1ccccc1Cl -2.37%
C[C@H]1CN([C@@H](C)CO)C(=O)c2cccc(NS(=O)(=O)c3ccc(F)cc3)c2O[C@H]1CN(C)Cc1ccc(Cl)c(Cl)c1 35.5%
COC(C(=O)Nc1ccnn1C1CCN(C(=O)c2ccc(C=O)cc2)CC1)c1ccccc1 (stereo not given) -9.7%
Cc1ccc(NC(=O)c2cccs2)cc1S(=O)(=O)Nc1cccc(Cl)c1 22%
Cc1ccccc1-n1c(SCC(=O)N2CCOCC2)nc(O)c(Cc2ccccc2)c1=O -5.11%
COCCn1c(=NC(=O)c2ccc3c(c2)OCCO3)sc2cc(S(N)(=O)=O)ccc21 -9.51%
CN1CCc2c(sc3nc(SCC(=O)N4CCOCC4)nc(N)c23)C1 -3.11%
COC(=O)C1(S(=O)(=O)C2(C(=O)OC)CCCC2)CCCC1 -3.26%
Cc1ccc(NCc2nnc3n2CCCCC3)c(C)c1 20.5%
O=c1cc(O)nc[nH]1 -1.49%
CC1(C)CC(=O)C/C(=N\NC(=O)CCc2ccc(S(=O)(=O)N3CCOCC3)cc2)C1 0.359%
CCc1ccc2c(CSc3nnnn3C)cc(=O)oc2c1 1.88%
COc1cccc(COC(=O)C2CC(=O)N(Cc3ccco3)C2)c1OC (stereo not given) -18.3%
O=c1[nH]c(N2CCCCC2)nc2c1CCCC2 22.6%
S=c1nc(-c2ccccc2Br)[nH][nH]1 3.19%
CCOC(=O)N1CCN(c2ccc(C(=O)CC)cc2F)CC1 -16.3%
CN(C)c1nc(SCC#N)nc(N2CCOCC2)n1 -12.4%
CCCC(=O)NC1=C(C#N)C2(CCCC2)Cc2ccccc21 21.4%
c1ccc(CC2=NCCN2)cc1 27.8%
O=S(=O)(/N=C(/Nc1ccccc1)c1ccccc1)c1cccs1 16%
O=C(Nc1cccc(NC(=O)c2ccco2)c1)c1ccccc1 -7.6%
N#Cc1ccccc1CSc1ccccn1 -4.99%
O=C1CCCN1Cc1ccccc1 3.9%
COc1ccc(Cl)cc1S(=O)(=O)Nc1noc2ccccc12 -10.8%
Nc1ccccc1C(=O)NCC1(c2ccccc2)CCCC1 -13.6%
Cc1ccccc1Nc1nnc(C)c(=O)[nH]1 -11.2%
Cc1ccc(C(=O)N2CCCC(CCC(=O)NCc3ccc(F)c(F)c3)C2)cn1 (stereo not given) -11.3%
CCCc1cc(=O)oc2cc(OCC(=O)N(C)C)c(Cl)cc12 13.6%
C#CCNC(=O)C1=C[C@H](c2csc3ccccc23)[C@@H](CCCO)[C@H](OCC)O1 3.86%
COc1cc(OC)cc(C(=O)N(CN2CCCC2=O)c2ccccc2OC)c1 -1.04%
CCOCCCNC(=S)NCCNc1nc2ccc(C)cc2cc1C#N -5.46%
Cc1ccsc1C1C(C#N)=C(N)OC2=C1C(=O)CC(C)C2 (stereo not given) 11.4%
CC(=O)N(Cc1ccc(F)cc1)c1cccc(C)c1C -14.8%
Cc1ccc(NC(=O)C(c2ccc(Cl)cc2)N2CCCCC2)cc1 (stereo not given) -1.59%
Cc1cc(C(=O)N2CCN(c3ccccc3)CC2)no1 3.1%
Cc1cc(C)n2nc(SC(C)C(=O)N3CC(C)OC(C)C3)nc2n1 (stereo not given) -4.69%
CC1=C(C#N)C(c2cn(-c3ccccc3)nc2-c2cccs2)C(C#N)=C(C)N1 24.9%
Cc1nc2ncnn2c(C)c1CCC(=O)N1CCCCC1 4.61%
CCNC(=O)OCC12CC3CC(CC(C3)C1)C2 2.46%
CCOc1ccccc1NC(=O)NCc1ccc2c(c1)OCO2 21.1%
O=C1CN(C(=O)COC(=O)c2cc(S(=O)(=O)N3CCOCC3)ccc2Cl)c2ccccc2N1 15.5%
Cc1ccc(-c2n[nH]c3c2C(c2ccccc2)N(c2ccc(C(=O)O)cc2)C3=O)cc1 (stereo not given) -5.26%
COc1ccc(CN2CCN(C(=O)C3CCC(CNS(=O)(=O)c4ccccc4)CC3)CC2)c(OC)c1OC (stereo not given) 6.45%
Cc1nn(-c2ccccc2)c2nc3c(cc12)C(=O)CCC3 16.6%
COc1ccc(-n2c(Cc3cccn3C)nnc2SCC(=O)Nc2ccc(C(C)=O)cc2)cc1 17.2%
CC(=O)c1ccc(NC(=O)CSc2nc(N3CCOCC3)nc(N3CCOCC3)n2)cc1 -10.8%
Cc1ccc(-c2nc3ccccc3s2)cc1NC(=S)NC(=O)c1cccc2ccccc12 9.11%
COc1ccc(-c2nc3ccccc3o2)cc1NC(=O)c1ccc(Br)o1 9.12%
Cc1cc(NC(=O)C2CC2)ccc1NC(=O)c1cccs1 2.3%
CC1=NN(c2ccccc2)C(=O)C1c1ccccc1 (stereo not given) 23.5%
O=C(NCCOC(=O)c1cccs1)c1cccnc1 -2.94%
CCOC(=O)CNC(=O)c1ccccc1 4.19%
CCOC(=O)CNS(=O)(=O)Cc1ccccc1 7.82%
Cc1cc2ncn(CCOc3ccccc3)c2cc1C -9.86%
COc1ccc(/C=C(/NC(=O)c2cccc([N+](=O)[O-])c2)C(=O)O)cc1OC 2.13%
CC(C)(C)OC(=O)N(CCc1ccccc1)Cc1cccc(OCc2cccc(NC(=O)/C=C/c3ccccc3)c2)c1 23.8%
O=C(Nc1cccnc1Cl)c1noc2c1CCc1ccccc1-2 -13.1%
Cc1ccc(CN(C(=O)c2sc3ccccc3c2Cl)C2CCS(=O)(=O)C2)cc1 (stereo not given) 5.46%
COc1ccccc1-n1nc(C(=O)Nc2ccc3c(c2)OCO3)c2ccccc2c1=O 26.9%
C=CCNC(=O)c1ccccc1NC(=O)Nc1ccccc1 9.76%
COCCN(C(=S)Nc1c(C)cc(C)cc1C)C(C)c1cccnc1 (stereo not given) 6.68%
CCOCCCNC(=O)c1ccc(Cn2c(=S)[nH]c3c([nH]c4ccc(OC)cc43)c2=O)cc1 25.4%
CCOC(=O)Cc1c[nH]c2ccc([N+](=O)[O-])cc12 2.39%
O=C(/C=C/c1ccccc1)Nc1cc(S(=O)(=O)N2CCOCC2)ccc1N1CCCC1 12.8%
COc1ccc(N=C2SC(C(=O)O)CC(=O)N2Cc2ccc(OC)c(OC)c2)cc1 (stereo not given) 2.87%
CNC(=O)C1CCN(S(=O)(=O)c2c(C)noc2/C=C/c2cccc(OC)c2)CC1 22.2%
COc1cc(/C=N/NC(=O)c2ccccn2)ccc1OC(=O)c1ccc(Br)cc1 31.3%
COc1ccc([N+](=O)[O-])cc1/C=N/NC(=O)Cc1ccccc1 10.8%
C=CCNC(=S)Nc1cccc2[nH]ncc12 4.33%
O=C(O)c1cn(-c2ccc(F)cc2)c2cc(N3CCNCC3)c(F)cc2c1=O -53.8%
CN1C2CCC1CC(NS(=O)(=O)c1cc(Cl)c(Cl)cc1Cl)C2 (stereo not given) 15.7%
CCCCSc1nc2c(c(=O)[nH]c(=O)n2C)n1CCc1ccccc1 -19.5%
O=C(CCc1nc2ccccc2c(=O)[nH]1)OCC(=O)c1cccc(Cl)c1 -12.3%
CCOc1ccc(S(=O)(=O)N2CCCCC2)cc1NC(=O)CN1C(=O)NC(CC)(c2ccccc2)C1=O (stereo not given) -7.52%
COc1ccc(S(=O)(=O)N2CCOCC2)cc1NC(=O)c1ccc2c(c1)OCO2 -13.2%
Cc1c(C)c2c(C)nn(-c3ccccc3)c2[nH]c1=O -0.775%
CC(C)(C)c1nn2cnnc2n(/N=C/c2cccc3ccccc23)c1=O 24.3%
CCOC(=O)c1c(N/C=C(\C#N)c2nc(-c3ccc(OC(C)=O)cc3)cs2)sc2c1CCC2 12.3%
CCc1nc2cc3sc(CC)nc3cc2s1 15.8%
CC(C)c1ccc(NC(=O)c2snc3ccc(Cl)cc23)cc1 -3.4%
Cc1ccc(C(=O)Nc2nc(C)c(C(=O)Nc3ccc4c(c3)CCC4)s2)cc1 15.6%
Cc1ccc[n+](CC(=O)c2cc3ccccc3oc2=O)c1 3.31%
